Assay results published in PubChem BioAssay (NCI).
Compounds without any hit were thinned out: in the full panel of roughly 79,000, 15% have a hit. The source made the active and inactive calls. Rule as the data show it: active = growth inhibition above about 70%; inactive = the rest.

Assay: NCI Yeast Anticancer Drug Screen. Data for the sgs1 mgt1 strain (AID 161);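 also: 0% = growth of cultures given vehicle only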
Settings: S. cerevisiae sgs1 mgt1 strain, at 50.0 µM, stronger effect = higher value
In short: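 Compounds are added to genetically altered yeast, and growth is compared with cultures given vehicle alone to give percent inhibition.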

Row | Compound | growth inhibition
1 | CCCc1c(O)cccc1O | 16.9% (inactive)
2 | CC(=O)Oc1cccc2cc3cc(C)cc(OC(C)=O)c3c(OC(C)=O)c12 | 2.95% (inactive)
3 | CCOC(=O)/C(=C/c1ccc(C#N)cc1)N(CC)CC | -9% (inactive)
4 | C(=N\N(CCCCN(/N=C/c1ccccc1)c1ccccc1)c1ccccc1)/c1ccccc1 | 13.8% (inactive)
5 | [O-][n+]1ccccc1/C=C/c1cccc[n+]1[O-] | -7.55% (inactive)
6 | C=C1C(=O)N2CCc3c([nH]c4ccccc34)[C@H]2C[C@@H]1CO | 4.2% (inactive)
7 | CCOC(=O)C1=CC2CCOC2O1 (stereo not given) | 5.85% (inactive)
8 | Cc1cc2c(cc1Cl)SC(NNC(=O)c1ccncc1)=NS2(=O)=O | -45.9% (inactive)
9 | C/C(N=NS(=O)(=O)c1ccccc1)=C1\C=CC=CN1O | -4.55% (inactive)
10 | CNC(=S)Nc1ccccc1 | 3.55% (inactive)
11 | O=C(O)C1CCCCC1C(=O)Nc1ccc(Cl)c(Cl)c1 (stereo not given) | -5.65% (inactive)
12 | O=C1/C(=C/C=C/c2ccccc2)CCC1CNc1ccc(Br)cc1 (stereo not given) | -17.8% (inactive)
13 | Cc1cc(O)c(/C=N/C(=S)Nc2ccccc2)c(=O)o1 | -24.1% (inactive)
14 | Clc1ccc(Cl)c(-c2csc(-c3cccnc3)n2)c1 | 12.5% (inactive)
15 | Fc1ccc(-c2nnc(-c3ccccc3)o2)cc1 | 25.2% (inactive)
16 | CC1=Nc2nc3ccccc3n2C(C)(C)C1 | 11.6% (inactive)
17 | COc1ccc(CCCC2C(=O)CC(C)OC2=O)cc1OC (stereo not given) | 2.1% (inactive)
18 | COc1cccc(NC(=O)C(=O)C(C(=O)c2ccccc2F)C2OC(=O)c3ccccc32)c1 (stereo not given) | 35.5% (inactive)
19 | Cn1c([N+](=O)[O-])cnc1COS(=O)(=O)c1cccnc1 | 25.8% (inactive)
20 | CC(C)c1ccc2c(c1)CC[C@H]1[C@](C)(COCCC#N)CCC[C@]21C | -14.2% (inactive)

Row | Compound | growth inhibition
21 | CC12CCCC1C1CC=C3CC(SC4CCC5(C)C(=CCC6C7CCCC7(C)CCC65)C4)CCC3(C)C1CC2 (stereo not given) | -21.5% (inactive)
22 | CC(=O)NN | -0.8% (inactive)
23 | O=C1OC(=O)C(c2ccccc2)=C1c1ccccc1 | 9.55% (inactive)
24 | C/C(=N\NC(=S)N1CCCCCC1)c1nccs1 | -1.5% (inactive)
25 | Cc1ccc(C)c2c1C(=O)c1ccccc1C2(O)C#Cc1ccccc1 (stereo not given) | 29.4% (inactive)
26 | CC(=O)C(N)=NCc1ccccc1 | -10.7% (inactive)
27 | COc1cc(/C=C\C(=O)c2cccc([N+](=O)[O-])c2)cc(OC)c1OC | 13.9% (inactive)
28 | COc1ccc2cc(C(=O)c3ccccc3)c(=O)oc2c1 | 18.8% (inactive)
29 | OC1CCC2=C(C1)C1CCC2C1 (stereo not given) | -11.8% (inactive)
30 | C#CCN(N=O)C(=O)NC(CCCCNC(=O)OCc1ccccc1)C(=O)OCc1ccccc1 (stereo not given) | -7.75% (inactive)
31 | Nc1nnc(-c2ccccc2)o1 | 4.05% (inactive)
32 | CCc1ccc2ccccc2c1N | 6.1% (inactive)
33 | CCN(c1ccccc1)S(=O)(=O)c1cc(N)ccc1C | 2.55% (inactive)
34 | Cn1c2c(c(=O)c3c4[nH]c5c(c(=O)c4ccc31)CCCC5)CCCC2 | -15.1% (inactive)
35 | COc1ccc(NC=O)c(C)c1 | -5.35% (inactive)
36 | c1ccc2c3c(ccc2c1)CCCC3 | 2.9% (inactive)
37 | O=C(O)c1ccc(C(=O)c2ccccc2C(=O)O)cc1C(=O)O | -44% (inactive)
38 | C(=N\C(/N=C/c1ccccc1)c1ccccc1)/c1ccccc1 | -3.25% (inactive)
39 | CCNC(=O)Nc1ccccn1 | 8.85% (inactive)
40 | O=C(c1ccccc1)c1c(O)c2ccccc2oc1=O | -7.95% (inactive)

Assay: NCI Yeast Anticancer Drug Screen. Data for the cln2 rad14 strain (AID 165);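 also: 0% = growth equal to vehicle treated cultures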
Settings: S. cerevisiae cln2 rad14 strain, at 50.0 µM, stronger effect = higher value
In short: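 Relative to vehicle controls, growth inhibition of compound-treated cln2 rad14 yeast was recorded.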

Row | Compound | growth inhibition
41 | CCCc1c(O)cccc1O | 0.9% (inactive)
42 | CC(=O)Oc1cccc2cc3cc(C)cc(OC(C)=O)c3c(OC(C)=O)c12 | -2.95% (inactive)
43 | CCOC(=O)/C(=C/c1ccc(C#N)cc1)N(CC)CC | 24.4% (inactive)
44 | C(=N\N(CCCCN(/N=C/c1ccccc1)c1ccccc1)c1ccccc1)/c1ccccc1 | 21.8% (inactive)
45 | [O-][n+]1ccccc1/C=C/c1cccc[n+]1[O-] | -22% (inactive)
46 | C=C1C(=O)N2CCc3c([nH]c4ccccc34)[C@H]2C[C@@H]1CO | 5% (inactive)
47 | CCOC(=O)C1=CC2CCOC2O1 (stereo not given) | -28.7% (inactive)
48 | Cc1cc2c(cc1Cl)SC(NNC(=O)c1ccncc1)=NS2(=O)=O | -32.4% (inactive)
49 | C/C(N=NS(=O)(=O)c1ccccc1)=C1\C=CC=CN1O | 2.5% (inactive)
50 | CNC(=S)Nc1ccccc1 | -8.15% (inactive)
51 | O=C(O)C1CCCCC1C(=O)Nc1ccc(Cl)c(Cl)c1 (stereo not given) | -4.15% (inactive)
52 | O=C1/C(=C/C=C/c2ccccc2)CCC1CNc1ccc(Br)cc1 (stereo not given) | 16.9% (inactive)
53 | Cc1cc(O)c(/C=N/C(=S)Nc2ccccc2)c(=O)o1 | -8.65% (inactive)
54 | Clc1ccc(Cl)c(-c2csc(-c3cccnc3)n2)c1 | -34.5% (inactive)
55 | Fc1ccc(-c2nnc(-c3ccccc3)o2)cc1 | 7.2% (inactive)
56 | CC1=Nc2nc3ccccc3n2C(C)(C)C1 | -3.95% (inactive)
57 | COc1ccc(CCCC2C(=O)CC(C)OC2=O)cc1OC (stereo not given) | -25.8% (inactive)
58 | COc1cccc(NC(=O)C(=O)C(C(=O)c2ccccc2F)C2OC(=O)c3ccccc32)c1 (stereo not given) | 18.9% (inactive)
59 | Cn1c([N+](=O)[O-])cnc1COS(=O)(=O)c1cccnc1 | 11.1% (inactive)
60 | CC(C)c1ccc2c(c1)CC[C@H]1[C@](C)(COCCC#N)CCC[C@]21C | -63.1% (inactive)

Row | Compound | growth inhibition
61 | CC12CCCC1C1CC=C3CC(SC4CCC5(C)C(=CCC6C7CCCC7(C)CCC65)C4)CCC3(C)C1CC2 (stereo not given) | -37.9% (inactive)
62 | CC(=O)NN | -1.65% (inactive)
63 | O=C1OC(=O)C(c2ccccc2)=C1c1ccccc1 | -10.8% (inactive)
64 | C/C(=N\NC(=S)N1CCCCCC1)c1nccs1 | -18% (inactive)
65 | Cc1ccc(C)c2c1C(=O)c1ccccc1C2(O)C#Cc1ccccc1 (stereo not given) | 21.1% (inactive)
66 | CC(=O)C(N)=NCc1ccccc1 | 4.6% (inactive)
67 | COc1cc(/C=C\C(=O)c2cccc([N+](=O)[O-])c2)cc(OC)c1OC | 12.5% (inactive)
68 | COc1ccc2cc(C(=O)c3ccccc3)c(=O)oc2c1 | 11.1% (inactive)
69 | OC1CCC2=C(C1)C1CCC2C1 (stereo not given) | -18.4% (inactive)
70 | C#CCN(N=O)C(=O)NC(CCCCNC(=O)OCc1ccccc1)C(=O)OCc1ccccc1 (stereo not given) | -2.35% (inactive)
71 | Nc1nnc(-c2ccccc2)o1 | -19.9% (inactive)
72 | CCc1ccc2ccccc2c1N | -1.65% (inactive)
73 | CCN(c1ccccc1)S(=O)(=O)c1cc(N)ccc1C | -2.8% (inactive)
74 | Cn1c2c(c(=O)c3c4[nH]c5c(c(=O)c4ccc31)CCCC5)CCCC2 | -5.65% (inactive)
75 | COc1ccc(NC=O)c(C)c1 | -10.3% (inactive)
76 | c1ccc2c3c(ccc2c1)CCCC3 | -8% (inactive)
77 | O=C(O)c1ccc(C(=O)c2ccccc2C(=O)O)cc1C(=O)O | 43.3% (inactive)
78 | C(=N\C(/N=C/c1ccccc1)c1ccccc1)/c1ccccc1 | -43.8% (inactive)
79 | CCNC(=O)Nc1ccccn1 | 0.5% (inactive)
80 | O=C(c1ccccc1)c1c(O)c2ccccc2oc1=O | -16.8% (inactive)
